Source: PubChem BioAssay
This is a sample that favours compounds with a hit; in the whole collection about 21% have one here.
NS1 function inh = influenza NS1 inhibition | Potency, µM (top dose mostly 46.1 µM) | hit rate 0.4% among 270,000 | AID 2326; calls by dose curve; also: actives are rising curves; nearly all actives have a fitted effect of over 50% in size
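S. cerevisiae expressing influenza A NS1, grown in glucose, washed, then diluted 1:100 into pH 6.0 -URA galactose medium with 23 nl compound. Growth recovery read as OD600; NS1-free strain serves as control.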
CHX counter = counter-screen for Shiga toxin inhibitors: cycloheximide protein synthesis inhibition. hit rate 12% among 300,000. max response, %. cell reporter, cycloheximide protein synthesis inhibition counterscreen; in the data active = max response mostly above about 13%, no sharp cut-off; inactive = mostly below about 14%; also: read at 38.3 µM for the half of the compounds with a filed dose
Pf growth 48h = inhibits P. falciparum growth in the first generation, 48 h | P. falciparum luciferase growth in erythrocytes, 48 h | Potency, µM (titrated, usually from 28.7 µM), usual class: inhibitors | hit rate 5.9% among 310,000 | AID 504832
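A one-generation exposure of luciferase-tagged malaria parasites in RPMI 1640/Albumax erythrocyte culture, 37 C and 5% CO2. Inhibition is inferred from decreased luminescence after adding detection reagent.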
Giardia FBPA inh = Giardia lamblia aldolase inhibition. A8B2U2. purified Giardia FBPA. Potency, µM (doses to about 59.6 µM), usual class: inhibitors. hit rate 0.71% among 290,000. AID 2451; also: nearly all actives have a fitted effect of over 55% in size
Target sequence (A8B2U2 whole entry, looked up): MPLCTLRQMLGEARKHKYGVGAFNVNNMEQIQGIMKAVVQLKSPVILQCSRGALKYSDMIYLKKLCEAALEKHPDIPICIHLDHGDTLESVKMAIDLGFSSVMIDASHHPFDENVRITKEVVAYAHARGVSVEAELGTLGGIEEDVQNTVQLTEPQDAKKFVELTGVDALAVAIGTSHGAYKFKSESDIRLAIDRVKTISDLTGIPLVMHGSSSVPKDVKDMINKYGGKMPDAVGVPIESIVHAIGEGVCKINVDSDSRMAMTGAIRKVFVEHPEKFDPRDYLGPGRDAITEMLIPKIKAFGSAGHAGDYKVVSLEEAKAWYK
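40 nM FBPA preincubated 10 min at RT with compound (up to 57.5 uM final), then substrate plus GAPDH/TPI/NAD/arsenate coupling and diaphorase/resazurin added. Fluorescence read after 20 min at RT, 525/598 nm.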
Shiga inhibitor = blocks Shiga toxin action in Vero cells; Vero cells, Shiga toxin protein synthesis inhibition reporter; inhibition, % at 38.7 µM; hit rate 9.2% among 290,000; AID 2315; in the data active = inhibition mostly above about 28%, no sharp cut-off; inactive = mostly below about 43%
Pf growth 96h = inhibits malaria parasite growth, 96 h. hit rate 6.9% among 320,000. Potency, µM (highest dose often 28.7 µM), usual class: inhibitors. AID 504834. P. falciparum luciferase reporter growth, 96 h
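Cell-based qHTS: luciferase-tagged P. falciparum in erythrocytes (2% hematocrit, 0.05% parasitemia final) incubated with compounds for 96 hours, 37 C, 5% CO2; luciferase detection reagent then added and luminescence measured.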
Hits are given with their value; n = inactive; u = inconclusive; x = no result given; + = active, no number. Unless noted, calls follow the shape of the dose curve; as a rule, active = well fitted curve in the direction sought with a large enough effect; inconclusive = small, poorly fitted or top-dose-only effect, or another doubt; inactive = no such curve, though single readings can be large; an effect the other way counts as inactive or inconclusive.

SMILES	NS1 function inh	CHX counter	Pf growth 48h	Giardia FBPA inh	Shiga inhibitor	Pf growth 96h
COC(=O)c1ccc(NC(=S)N2CCN(CCO)CC2)cc1	n	n	n	n	n	u
Cc1ccc(NC(=O)CNC(=O)c2ccco2)cc1Cl	n	22	n	n	n	n
C=CCn1c(=N)c(S(=O)(=O)c2ccc(C)c(C)c2)cc2c(=O)n3ccccc3nc21	n	n	n	n	n	u
O=C(Nc1ccccc1)N1CCCC2(CCN(C(=O)c3cnccn3)CC2)C1	x	x	x	n	x	x
COc1ccc(-n2c(=S)[nH]c3cc(C(=O)Nc4ccc(F)cc4)ccc3c2=O)c(OC)c1	n	n	n	n	n	n
CC(=O)Nc1ccc(NC(=O)CCCn2cnc3ccccc3c2=O)cc1	n	n	x	n	n	n
O=C(C1=C[C@@H](c2ccc3c(c2)OCO3)C[C@@H](OCc2ccc(CO)cc2)O1)N1CCOCC1	n	n	n	n	n	u
COCC(=O)N1CCC(Oc2ccc(C(=O)N[C@H](C(=O)OC)C(C)C)cc2)CC1	n	n	n	n	n	u
COc1cccc(Cn2c(=O)cnc3cnc(N4CCN(C)CC4)nc32)c1	x	x	x	n	x	x
COC(=O)c1ccc(-c2ccco2)n1Cc1cc(C)ccc1C	n	n	x	n	n	u
CC(=O)CSc1ccc(-c2nc3ccccc3[nH]2)cn1	n	16	n	n	x	8.3µM
O=C(CSc1ccc(Cl)cc1)N1N=CCC1c1ccccc1 (configuration not stated)	n	n	u	n	73	n
CC(C)(C)C(=O)OC/C(N)=N/OC(=O)c1ccccc1	n	39.6	u	n	n	u
O=C(Cc1cccs1)Nc1ccc(F)c(S(=O)(=O)N2CCOCC2)c1	x	x	u	x	x	6.6µM
COc1ccccc1/C=C/C=N/NC(=O)c1ccco1	n	31.6	11.7µM	n	78.3	u
C=CCOc1ccc(CC2C(=O)N(C)C(=O)N(C)C2=O)cc1	n	n	3.7µM	n	n	n
OCCCNc1c2c(nc3cc(-c4ccc(Cl)cc4)nn13)CCC2	n	5.9	u	n	40	u
CC(C)C[C@H](NC(=O)[C@H](CO)NC(=O)CNC(=O)[C@H](CCCCN)NC(=O)[C@H](CCCN=C(N)N)NC(=O)[C@H](C)NC(=O)[C@H](Cc1ccccc1)NC(=O)[C@@H](N)CCCN=C(N)N)C(=O)N[C@@H](CCCN=C(N)N)C(=O)N[C@@H](CCC(N)=O)C(=O)N[C@@H](CCCCN)C(=O)N[C@@H](CC(N)=O)C(=O)N[C@H](C(=O)O)C(C)C	x	n	x	n	n	x
CC(=O)Nc1ccc(C(=O)NNC(=O)c2cccc(C)c2)cc1	n	n	n	n	n	n
CCn1c2c(c(=N)c3c1CCC3)CCCC2	n	n	0.522µM	n	n	u
c1ccc2c(c1)Nc1ccccc1S2	n	n	12µM	n	n	4.8µM
CS(=O)(=O)N(CC(=O)NCCSCc1c(F)cccc1Cl)c1ccc2c(c1)OCO2	n	n	12µM	n	n	n
COc1ccc2ccc(C(C)(C(C)=O)C(=O)OC(C)C)cc2c1 (configuration not stated)	x	x	n	x	x	u
NC(=S)NN=C1c2cc(OCCN3CCOCC3)ccc2-c2ccc(OCCN3CCOCC3)cc21	n	n	3.3µM	n	n	n
CC1CCN(S(=O)(=O)c2cc(C(=O)N3CCN(c4ncccn4)CC3)ccc2Br)CC1	n	n	u	n	n	7.4µM
SMILES	NS1 function inh	CHX counter	Pf growth 48h	Giardia FBPA inh	Shiga inhibitor	Pf growth 96h
CCNC(=S)Nc1ccc(OCc2nc3ccccc3s2)cc1	n	33	n	n	x	n
O=C(Nc1ccc(C(=O)NCc2ccccc2)cc1)C1=CSCCO1	n	28.2	n	x	38.2	u
Cn1c(=O)n(CC(=O)NCC2CCCO2)c(=O)c2c3c(sc21)CCCC3 (configuration not stated)	n	n	n	x	n	n
Cc1nc(C)c(-c2ccc(SCC(=O)Nc3cccc(F)c3)nn2)s1	n	n	n	x	n	u
C=CCOc1ccc(C2C(C(=O)c3ccc(C)o3)=C(O)C(=O)N2Cc2cccnc2)cc1 (configuration not stated)	n	n	n	n	n	n
CS(=O)c1ccc(-n2c(=O)n(Cc3ccccc3)c(=O)c3[nH]cnc32)cc1 (configuration not stated)	n	n	n	u	n	n
COc1ccc(/C=C/c2nnc(NC(=O)COc3cccc(C)c3)s2)cc1	n	n	n	n	n	u
O=C(NC1CCCCC1)C(c1ccc2ncccc2c1)N(Cc1ccc(F)cc1)C(=O)c1ccc2c(c1)OCCO2 (configuration not stated)	n	n	u	n	n	10µM
